About 79,000 compounds went through this panel and 15% of them were active in at least one assay; those are over-represented in the sample as a whole. Unmarked numbers belong to inactive results. Calls of active or inactive are those of the source. No stated cut-off is given here; in the data, active means growth inhibition above about 70%; inactive means the rest.
Tests used:
[1] = NCI Yeast Anticancer Drug Screen. Data for the rad50 strain (AID 155);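 further: 0% = growth of vehicle-only cultures of the same strain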; details: S. cerevisiae rad50 strain growth inhibition, stronger effect = higher value
Method in brief: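 A DNA repair-deficient yeast mutant serves as the test organism; compound-induced growth inhibition is calculated against vehicle-treated cells.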

[2] = NCI Yeast Anticancer Drug Screen. Data for the mec2-1 strain (AID 157); details: S. cerevisiae mec2-1 strain, stronger effect = higher value
Method in brief: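 Each compound was tested on mec2-1 yeast, a strain altered in DNA damage repair or cell cycle control. Growth inhibition is reported relative to vehicle.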

[3] = NCI Yeast Anticancer Drug Screen. Data for the sgs1 mgt1 strain (AID 161);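 further: 0% = growth of cultures given vehicle only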; details: S. cerevisiae sgs1 mgt1 strain, stronger effect = higher value
Method in brief: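 Inhibition of yeast growth, normalised to vehicle-treated controls, is reported for a strain bearing genetic alterations in DNA damage repair.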

[4] = NCI Yeast Anticancer Drug Screen. Data for the cln2 rad14 strain (AID 165);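 further: 0% = growth equal to vehicle treated cultures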; details: S. cerevisiae cln2 rad14 strain, stronger effect = higher value
Method in brief: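 Test compounds were added to cln2 rad14 yeast cultures; inhibition of growth was then determined by comparison with vehicle treatment.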

[5] = NCI Yeast Anticancer Drug Screen. Data for the bub3 strain (AID 167); details: S. cerevisiae bub3 mutant strain, stronger effect = higher value
Method in brief: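 Inhibition values come from growth of compound-treated mutant yeast normalised to vehicle-treated controls.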

[6] = NCI Yeast Anticancer Drug Screen. Data for the mlh1 rad18 strain (AID 175); details: S. cerevisiae mlh1 rad18 strain growth inhibition, stronger effect = higher value
Method in brief: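 Inhibition values reflect reduced growth of mutant yeast versus vehicle-treated controls following compound exposure; the mutations affect DNA damage repair.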

[7] = at 5.0 µM (retest, dose inferred, filed as 0.5)
[8] = at 50.0 µM (retest, dose inferred, filed as 5.0)

Row | Structure (SMILES) | growth inhibition [1, 7] | growth inhibition [1, 8] | growth inhibition ([1]; at 50.0 µM) | growth inhibition [2, 7] | growth inhibition [2, 8] | growth inhibition ([2]; at 50.0 µM) | growth inhibition [3, 7] | growth inhibition [3, 8] | growth inhibition ([3]; at 50.0 µM) | growth inhibition [4, 7] | growth inhibition [4, 8] | growth inhibition ([4]; at 50.0 µM) | growth inhibition [5, 7] | growth inhibition [5, 8] | growth inhibition ([5]; at 50.0 µM) | growth inhibition [6, 7] | growth inhibition [6, 8] | growth inhibition ([6]; at 50.0 µM)
1 | O=C1c2cccnc2-c2nccc3c2c1nc1cc(Br)ccc13 | 61% | 98% (active) | 88.7% (active) | 44% | 99% (active) | 92.2% (active) | 94% (active) | 98% (active) | 89.9% (active) | 28% | 97% (active) | 88.2% (active) | 88% (active) | 98% (active) | 89.2% (active) | 58% | 98% (active) | 77.2% (active)
2 | CCCCCCC(C)OC(=O)/C=C/c1ccccc1 (stereo not given) | 4% | 4% | 33.5% | -2% | 1% | 14.2% | 5% | 10% | 11.9% | 0% | 1% | 39.4% | 2% | 13% | 17.5% | 19% | -6% | 26.9%
3 | CC(C)c1ccc(/C=C2\CSCC3=C2NC(=S)NC3c2ccc(C(C)C)cc2)cc1 (stereo not given) | -6% | 83% (active) | 98.3% (active) | -17% | 92% (active) | 98.7% (active) | -13% | 87% (active) | 98.9% (active) | -3% | 83% (active) | 98.6% (active) | -13% | 95% (active) | 98.7% (active) | -4% | 94% (active) | 98.4% (active)
4 | CCN(CC)Cc1c(-c2ccccc2)oc(-c2ccccc2)c1CN(CC)CC | -15% | 33% | 64.7% | 1% | 2% | -0.45% | -15% | 33% | -5.75% | -2% | -1% | -9.8% | 1% | 8% | 36.4% | 2% | 32% | 67.4%
5 | CC(=O)Nc1ccc2c(c1)[nH]c(=O)c1cc(Cl)ccc12 | 60% | 96% (active) | 82.8% (active) | 18% | 63% | -1.45% | 12% | 72% (active) | 7.25% | -20% | 76% (active) | 0.95% | 4% | 7% | -7.95% | 29% | 91% (active) | 35.5%
